About 83,000 compounds went through this panel and 20% of them were active in at least one assay; those are over-represented in the sample as a whole.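 Treatment: one concentration, 48 hours, 96-well format. Scoring: percent growth, with anything below 10 considered active.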 Unmarked numbers belong to inactive results. Calls of active or inactive are those of the source.

For this assay, the system named is HCC-2998 colon. The assay can be described thus: NCI-60 one-dose screen, 48 h (100 = growth as untreated, 0 = no growth, -100 = all killed). Conditions: 10 µM unless noted.
Consider `CC(C)(CO)N(CCO)CCO`, for which the growth was 105%.
The figure for `CCCCCCCCn1ccc2cc(NC(=O)Cn3cc(CN4CCCCCC4)nn3)ccc21` is -80.9% (active).
On to `COc1cc2cc(Oc3ccc(NC(=O)Nc4ccccc4)cc3)c(C)nc2cc1OCCN1CCCCC1`, for which the growth was 73%.
As to `CN1CCN(CCCOC(=O)c2c3c(n4ccccc24)C(=O)c2ncccc2C3=O)CC1`, the growth is 29.9%.
For the molecule `Cc1ccc2[nH]c(-c3ccc(S(C)(=O)=O)cc3)c(/C=N/N=C(N)N)c2c1`, the growth is 74%.
In the case of `COc1ccc(C/C(C)=C(\c2ccc(O)cc2)c2ccc(OCCN3CCCC3)cc2)cc1` it was 104%; in that of `CC1(C)C2CC=C(/C=N/NC(=O)C3CCC(=O)N3)C1C2` (stereo not given), 119%; in that of `COc1ccc2cc(-c3ccc(-c4ccc(C(=N)N)s4)s3)ccc2c1`, -58.1% (active).
In the case of `Cc1nc2sc(C(=O)Nc3ccccc3)c(N)c2cc1C(=O)/C=C/c1ccccc1` it was -80.5% (active); in that of `O=C1/C(=C/c2ccc(C(F)(F)F)cc2)COc2ccc(O)cc21`, 94.1%.
The figure for `Cc1[nH]c(C(=O)Nc2ccc(C(N)=O)cc2NC(C)C)c(Cl)c1Cl` is 108%; for `Oc1c(CN2CCCC2)cc(COCc2ccccc2)c2cccnc12` it is 49.7%; for `CCCCCCCC/C=C\CCCCCCCCOc1ccccc1CC(=O)NCC[N+]1(C)CCCCC1` it is 57.5%.
With `O=C1Nc2ccc(F)cc2/C1=C\c1nc(-c2ccccc2F)n2ccccc12`, the growth was 100%.
In the case of `CN(C)Cc1ccc(C(=O)Nc2ccc3ncnc(Nc4ccc(Oc5cccc(F)c5)c(Cl)c4)c3c2)cc1` it was -65.3% (active); in that of `CCNC(=O)Oc1ccc(/C(=C(/C)Cc2ccc(OC)cc2)c2ccc(OCCN3CCCC3)cc2)cc1`, 71.2%.
In the case of `Cc1cscc(C)c1=S` it was 103%.
The figure for `CC(=O)N/C(=C1/OC(C(O)C(O)C(O)CO)CN1C)[P+](c1ccccc1)(c1ccccc1)c1ccccc1` (stereo not given) is 97.7%; for `COC(=O)c1c2c(n3ccc(C)cc13)C(=O)c1ccccc1C2=O` it is 94.6%.
With `COc1cc2nc(Nc3cccc(F)c3)nc(Nc3cc(C)[nH]n3)c2cc1OC`, the growth was -88.3% [20 µM] (active).
In the case of `CC1=CCC[C@@H]2C1(C)CC[C@H](C)[C@@]2(C)CC1=CC(=O)C(SC(C)(C)C)=CC1=O` (stereo not given in full) it was 96.8%.
The figure for `O=C(/C=C/c1cccc(Cl)c1)c1cccc(OCCCCOc2cccc(C(=O)/C=C/c3cccc(Cl)c3)c2)c1` is 85.5%; for `CCCNc1nc2ccccc2c2c(=O)c3cccc(Cl)c3sc12` it is 103%; for `COc1cccc(Nc2ccnc3[nH]c4ccc([N+](=O)[O-])cc4c23)c1` it is 84.8%.
The figure for `CCOC(=O)CSc1nc2sc3c(c2c(=O)n1-c1ccc([N+](=O)[O-])cc1)CCCCC3` is 82%.
Regarding `COc1cccc2c(N=NC(=O)c3ccc(S(N)(=O)=O)cc3)c(O)[nH]c12`, the growth is 113%.
The figure for `Clc1nccc2c(-c3csc(-c4c[nH]c5ccccc45)n3)c[nH]c12` is 63.7%.
The figure for `COc1cc(/C=N/Nc2ccccc2F)cc(OC)c1OC` is 108%; for `COc1ccc2c(c1)c(-c1nc(-c3cn(C)c4ncccc34)cs1)cn2CCO` it is 95.1%; for `CS(=O)(=O)Cc1cnc(C2OCCO2)s1` it is 107%.
For the molecule `COc1ccc(Nc2ncc(C(N)=O)c(NCCCNC(=O)C3CCC3)n2)cc1`, the growth is 98.5%.
The figure for `N#C/C(=C\c1ccc(-c2ccc(Cl)cc2)o1)c1ccc(Cl)cc1` is 96.4%; for `COc1cc(C(=O)/C=C/c2c(-c3cccs3)nc3ccccn23)cc(OC)c1OC` it is 17.1%; for `Fc1ccc(CNc2c3ccccc3nc3ccccc23)cc1` it is 18.3%.
The figure for `COc1cc(Nc2c3ccc(Cl)cc3nc3ccc(OC)cc23)c2ncccc2c1` is 44.8%; for `COc1cc(C2Cc3ncccc3-c3[nH]c(=O)c4cccnc4c32)cc(OC)c1OC` (stereo not given) it is 25.1%; for `CCc1ccc(CCC(=O)Nc2ncc(Cc3ccc(Cl)cc3)s2)o1` it is 46.9%.
Take `N#Cc1c(-c2ccccc2)nc2c(c(-c3ccccc3)nn2-c2ccccc2)c1-c1ccc(N2CCOCC2)cc1`: the growth is 107%.
In the case of `COc1ccc(NC(=O)c2ccc(C(=O)Nc3ccc(OC)cc3OC)cc2)c(OC)c1` it was 72.2%.
The figure for `CCN=C1C=CC(=C(c2ccc(N(C)C)cc2)c2ccc(N(C)C)cc2)c2ccccc21` is -40.8% (active).

These data come from PubChem BioAssay (NCI).
